Consider three molecules from PubChem BioAssay (EPA / NIEHS).

What all share (settings): mRNA level, 48 h; actives raise or lower the signal
Read-out in test [1]: Interleukin 6 Receptor (IL6R), IL6R (gene 3570)
The experiment in a line: LTEA_HepaRG_IL6R: Life Technologies and Expression Analysis (LTEA) Assay for Interleukin 6 Receptor (IL6R) using HepaRG (AID 2283510).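 On AC50: differentiated human HepaRG liver cells in serum-free induction medium; TaqMan qRT-PCR signal normalized to ACTB GAPDH and POLR2A housekeeping genes.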 In short, it runs like this:
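Concentration-response in human liver HepaRG cells: eight concentrations from 100 uM downward by half-logs, 48 h exposure, 0.5% DMSO vehicle. IL6R mRNA change measured by qRT-PCR and fitted in both directions relative to vehicle.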

Read-out in test [2]: Potassium channel subfamily K member 1 (KCNK1), KCNK1 (gene 3775)
The experiment in a line: LTEA_HepaRG_KCNK1: Life Technologies and Expression Analysis (LTEA) Assay for Potassium channel subfamily K member 1 (KCNK1) using HepaRG (AID 2283511). In short, it runs like this: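 Gain or loss of KCNK1 mRNA is the read-out, quantified by qRT-PCR against three housekeeping genes after 48 h chemical treatment of human HepaRG liver cells. Concentrations ran from 100 uM downward in half-log steps, vehicle 0.5% DMSO.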

Read-out in test [3]: Keratin 19 (KRT19), KRT19 (gene 3880)
Put plainly: LTEA_HepaRG_KRT19: Life Technologies and Expression Analysis (LTEA) Assay for Keratin 19 (KRT19) using HepaRG (AID 2283512). In a few lines:
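Readout is qRT-PCR of KRT19 mRNA, normalized to ACTB, GAPDH and POLR2A, from HepaRG cells treated 48 h with eight-point half-log dilutions topping at 100 uM. Activity in either direction is scored relative to 0.5% DMSO vehicle.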

Read-out in test [4]: Lipase C (LIPC), LIPC (gene 3990)
The experiment in a line: LTEA_HepaRG_LIPC: Life Technologies and Expression Analysis (LTEA) Assay for Lipase C (LIPC) using HepaRG (AID 2283514). In short, it runs like this:
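Read-out is LIPC transcript level by TaqMan qRT-PCR, normalized to three housekeeping genes, after 48 h chemical treatment of human HepaRG liver cells. Curves span eight concentrations topping at 100 uM; activity in either direction scored relative to 0.5% DMSO.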

Read-out in test [5]: Lipoprotein lipase (LPL), LPL (gene 4023)
The experiment in a line: LTEA_HepaRG_LPL: Life Technologies and Expression Analysis (LTEA) Assay for Lipoprotein lipase (LPL) using HepaRG (AID 2283515). In short, it runs like this: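 Read-out is LPL transcript level by qRT-PCR, normalized to three housekeeping genes and fitted bidirectionally against the DMSO control. Human HepaRG cells received chemicals for 48 h at up to 100 uM.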

Read-out in test [6]: MicroRNA 122 (MIR122), gene 406906
Put plainly: LTEA_HepaRG_MIR122: Life Technologies and Expression Analysis (LTEA) Assay for MicroRNA 122 (MIR122) using HepaRG (AID 2283516). Further: the transcript read is the microRNA miR-122. In short, it runs like this: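 HepaRG, 48 h exposure, 8-pt half-log from 100 uM, 0.5% DMSO; TaqMan qRT-PCR; bidirectional fit vs DMSO.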

Read-out in test [7]: matrix metalloproteinase-10 (MMP10), MMP10 (gene 4319)
Put plainly: LTEA_HepaRG_MMP10: Life Technologies and Expression Analysis (LTEA) Assay for matrix metalloproteinase-10 (MMP10) using HepaRG (AID 2283517). In short, it runs like this:
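Gain or loss of MMP10 mRNA is fitted relative to the 0.5% DMSO vehicle. The human hepatic line HepaRG receives a 48-hour serum-free exposure, in duplicate, with a maximum concentration of 100 uM.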

Read-out in test [8]: MYC, MYC (gene 4609)
The experiment in a line: LTEA_HepaRG_MYC: Life Technologies and Expression Analysis (LTEA) Assay for MYC using HepaRG (AID 2283518). In short, it runs like this: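 Expression changes were scored by TaqMan qRT-PCR with ACTB, GAPDH and POLR2A normalization. Cultures in serum-free induction medium received duplicate 8-point concentration series, highest 100 uM, for 48 h; DMSO (0.5%) served as baseline.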

Read-out in test [9]: matrix metalloproteinase-3 (MMP3), MMP3 (gene 4314)
The experiment in a line: LTEA_HepaRG_MMP3: Life Technologies and Expression Analysis (LTEA) Assay for matrix metalloproteinase-3 (MMP3) using HepaRG (AID 2283519). In a few lines: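 HepaRG, human; 48 h dosing, 8 conc. (max 100 uM, half-log), duplicate, 0.5% DMSO. Readout: MMP3 transcript by Fluidigm TaqMan qRT-PCR, ACTB/GAPDH/POLR2A-normalised. Gain or loss fitted vs DMSO.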

Read-out in test [10]: Nuclear factor NF-kappa-B p105 subunit (Homo sapiens) (UniProt P19838)
Put plainly: LTEA_HepaRG_NFKB1: Life Technologies and Expression Analysis (LTEA) Assay for Nuclear Factor Kappa B Subunit 1 (NFKB1) using HepaRG (AID 2283521).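 Further: differentiated human HepaRG liver cells in serum-free induction medium.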 In short, it runs like this:
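NFKB1 transcript was measured by TaqMan qRT-PCR on Fluidigm arrays, normalised to three housekeeping genes and fitted in both directions against 0.5% DMSO. HepaRG cells were dosed in duplicate for 48 h in serum-free induction medium, eight half-log steps from 100 uM.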

Read-out in test [11]: Protein phosphatase 2A (PPP2R4), PTPA (gene 5524)
The experiment in a line: LTEA_HepaRG_PPP2R4: Life Technologies and Expression Analysis (LTEA) Assay for Protein phosphatase 2A (PPP2R4) using HepaRG (AID 2283522). In short, it runs like this:
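Gene-expression endpoint in HepaRG hepatic cells: 48 h treatment across eight half-log concentrations up to 100 uM in 0.5% DMSO. PPP2R4 mRNA by qRT-PCR, normalized to three endogenous control genes.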

Read-out in test [12]: Phosphatase and tensin (PTEN), PTEN (gene 5728)
The experiment in a line: LTEA_HepaRG_PTEN: Life Technologies and Expression Analysis (LTEA) Assay for Phosphatase and tensin (PTEN) using HepaRG (AID 2283523). In short, it runs like this:
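Read-out is PTEN transcript level by multiplexed TaqMan qRT-PCR after 48 h chemical treatment of human HepaRG cultures in serum-free induction medium. Concentrations spanned 100 uM downward in half-log steps, 0.5% DMSO throughout; activity fitted in both directions against vehicle.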

Read-out in test [13]: solute carrier (SLC22A1), SLC22A1 (gene 6580)
The experiment in a line: LTEA_HepaRG_SLC22A1: Life Technologies and Expression Analysis (LTEA) Assay for solute carrier (SLC22A1) using HepaRG (AID 2283524).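 On AC50: differentiated human HepaRG liver cells in serum-free induction medium.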 In short, it runs like this: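 HepaRG (human liver line), 48 h dosing in serum-free induction medium; 8 conc., half-log down from 100 uM, 0.5% DMSO vehicle, duplicates. Endpoint: SLC22A1 mRNA, qRT-PCR, housekeeping-normalized; gain/loss fit vs DMSO.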

Read-out in test [14]: NAD(P)H dehydrogenase [quinone] 1 (NQO1), NQO1 (gene 1728)
Put plainly: LTEA_HepaRG_NQO1: Life Technologies and Expression Analysis (LTEA) Assay for NAD(P)H dehydrogenase [quinone] 1 (NQO1) using HepaRG (AID 2283526). In a few lines: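 Human HepaRG hepatic cells received chemicals for 48 h in serum-free induction medium with 0.5% DMSO, up to 100 uM. Expression was assessed by TaqMan qRT-PCR against housekeeping controls and fitted bidirectionally against DMSO.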

Read-out in test [15]: Nuclear factor erythroid 2-related factor 2 (Homo sapiens) (UniProt Q16236)
The experiment in a line: LTEA_HepaRG_NFE2L2: Life Technologies and Expression Analysis (LTEA) Assay for Nuclear factor erythroid 2-related factor 2 (NFE2L2) Transcription Factor using HepaRG (AID 2283527). In short, it runs like this: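 Transcript level of NFE2L2 is the read-out, measured by microfluidic TaqMan qRT-PCR and normalized to three housekeeping genes. Human HepaRG cultures received test chemical for 48 h at up to 100 uM in half-log steps. Gain or loss of signal is fitted relative to 0.5% DMSO.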

Read-out in test [16]: succinate dehydrogenase complex iron sulfur subunit B (SDHB), SDHB (gene 6390)
Put plainly: LTEA_HepaRG_SDHB: Life Technologies and Expression Analysis (LTEA) Assay for succinate dehydrogenase complex iron sulfur subunit B (SDHB) using HepaRG (AID 2283528). In a few lines:
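SDHB transcript level read by TaqMan qRT-PCR, housekeeping-normalised (ACTB, GAPDH, POLR2A), after 48 h chemical treatment of plated HepaRG cells; eight concentrations top 100 uM, half-log steps, 0.5% DMSO, duplicates; fitted both directions against DMSO.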

Read-out in test [17]: Signal transducer and activator of transcription 3 (Homo sapiens) (UniProt P40763)
The experiment in a line: LTEA_HepaRG_STAT3: Life Technologies and Expression Analysis (LTEA) Assay for Signal transducer and activator of transcription (STAT3) using HepaRG (AID 2283529). In a few lines:
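Read-out is STAT3 mRNA level by qRT-PCR, normalized to three housekeeping genes, in human HepaRG liver cells treated for 48 h. Concentrations ran from 100 uM downward in half-log steps; curves were fitted for gain or loss relative to 0.5% DMSO.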

The source made the active and inactive calls. How the source made its calls: active means hit-call score of the fitted dose curve at least 0.9, where 1 is the maximum; inactive means score below 0.9.

Sequence of Signal transducer and activator of transcription 3 (Homo sapiens) (P40763 whole entry, looked up): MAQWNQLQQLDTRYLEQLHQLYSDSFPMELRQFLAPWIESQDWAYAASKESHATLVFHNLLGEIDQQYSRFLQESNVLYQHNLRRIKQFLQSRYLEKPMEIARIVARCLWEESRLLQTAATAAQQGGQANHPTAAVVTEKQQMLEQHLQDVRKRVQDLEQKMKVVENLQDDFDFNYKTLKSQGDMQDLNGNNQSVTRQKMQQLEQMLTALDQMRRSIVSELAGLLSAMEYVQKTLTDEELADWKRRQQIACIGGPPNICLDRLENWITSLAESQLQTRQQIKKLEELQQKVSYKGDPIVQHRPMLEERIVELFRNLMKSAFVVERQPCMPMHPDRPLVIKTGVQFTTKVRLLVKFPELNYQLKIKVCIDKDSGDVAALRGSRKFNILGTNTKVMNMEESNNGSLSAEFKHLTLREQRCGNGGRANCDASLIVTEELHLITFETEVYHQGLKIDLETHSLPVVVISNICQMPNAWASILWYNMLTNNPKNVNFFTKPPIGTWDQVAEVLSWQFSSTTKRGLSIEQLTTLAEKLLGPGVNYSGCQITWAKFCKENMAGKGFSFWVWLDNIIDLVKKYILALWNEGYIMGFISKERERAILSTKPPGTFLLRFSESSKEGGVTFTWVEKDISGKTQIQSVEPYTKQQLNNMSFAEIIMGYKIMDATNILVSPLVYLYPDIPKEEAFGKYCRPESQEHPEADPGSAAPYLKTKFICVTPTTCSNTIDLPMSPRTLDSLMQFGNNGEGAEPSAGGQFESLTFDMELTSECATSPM
Sequence of Nuclear factor erythroid 2-related factor 2 (Homo sapiens) (Q16236 whole entry, looked up): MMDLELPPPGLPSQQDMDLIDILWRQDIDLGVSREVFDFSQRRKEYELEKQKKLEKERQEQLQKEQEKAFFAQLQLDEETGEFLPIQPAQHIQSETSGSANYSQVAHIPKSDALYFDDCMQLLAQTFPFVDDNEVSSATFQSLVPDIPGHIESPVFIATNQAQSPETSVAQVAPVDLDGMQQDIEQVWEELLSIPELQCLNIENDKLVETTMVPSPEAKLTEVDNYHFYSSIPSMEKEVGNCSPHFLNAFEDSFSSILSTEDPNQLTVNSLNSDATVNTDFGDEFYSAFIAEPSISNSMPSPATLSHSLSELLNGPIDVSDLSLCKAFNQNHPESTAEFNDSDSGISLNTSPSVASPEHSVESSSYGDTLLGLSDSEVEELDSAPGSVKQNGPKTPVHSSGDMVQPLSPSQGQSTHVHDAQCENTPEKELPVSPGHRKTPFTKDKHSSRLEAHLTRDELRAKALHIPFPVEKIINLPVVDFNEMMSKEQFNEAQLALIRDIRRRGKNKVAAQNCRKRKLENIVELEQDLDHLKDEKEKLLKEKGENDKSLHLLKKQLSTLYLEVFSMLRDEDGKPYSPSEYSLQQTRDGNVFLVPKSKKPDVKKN
Sequence of Nuclear factor NF-kappa-B p105 subunit (Homo sapiens) (P19838 whole entry, looked up): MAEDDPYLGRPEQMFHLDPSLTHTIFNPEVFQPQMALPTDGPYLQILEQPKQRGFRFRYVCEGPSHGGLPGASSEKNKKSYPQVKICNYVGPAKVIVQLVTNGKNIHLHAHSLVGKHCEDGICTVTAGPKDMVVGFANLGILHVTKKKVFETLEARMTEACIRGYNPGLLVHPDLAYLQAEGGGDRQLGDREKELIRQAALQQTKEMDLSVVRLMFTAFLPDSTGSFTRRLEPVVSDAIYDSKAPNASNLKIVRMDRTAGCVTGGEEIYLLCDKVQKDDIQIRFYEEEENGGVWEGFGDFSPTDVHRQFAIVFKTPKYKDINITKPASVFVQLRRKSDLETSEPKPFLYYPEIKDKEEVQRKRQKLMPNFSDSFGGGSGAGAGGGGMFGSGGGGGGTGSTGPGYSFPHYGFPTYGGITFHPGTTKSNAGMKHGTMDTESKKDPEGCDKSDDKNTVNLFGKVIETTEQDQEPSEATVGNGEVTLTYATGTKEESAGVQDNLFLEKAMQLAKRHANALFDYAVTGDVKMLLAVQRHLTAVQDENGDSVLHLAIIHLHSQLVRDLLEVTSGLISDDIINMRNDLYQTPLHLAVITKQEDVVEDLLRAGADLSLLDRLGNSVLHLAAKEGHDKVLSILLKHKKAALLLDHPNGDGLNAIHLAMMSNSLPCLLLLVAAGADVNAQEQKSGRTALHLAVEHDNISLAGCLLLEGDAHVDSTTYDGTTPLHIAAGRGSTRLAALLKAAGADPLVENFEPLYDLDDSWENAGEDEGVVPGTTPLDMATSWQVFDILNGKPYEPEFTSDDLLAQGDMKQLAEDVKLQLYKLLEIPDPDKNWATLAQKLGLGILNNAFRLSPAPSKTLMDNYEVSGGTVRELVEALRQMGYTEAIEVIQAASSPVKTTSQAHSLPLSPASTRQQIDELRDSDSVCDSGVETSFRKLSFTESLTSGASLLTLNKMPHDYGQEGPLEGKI

With `CC(C)N(C(=O)COc1nnc(C(F)(F)F)s1)c1ccc(F)cc1`, the molecule was classed as inactive in [1], in test [2], in test [3], in [4], in test [5] and in test [6]. The result in test [7], in test [8], in test [9], in test [10], in test [12] and in [14] was inactive. Also, the call in test [15], in [16] and in test [17] was inactive. Besides, the figures for the AC50 in test [11] and in test [13] were 31.4 µM (active) and 39.5 µM (active), respectively.
In the case of `CC[C@H](C)[C@H]1O[C@]2(C=C[C@@H]1C)C[C@@H]1C[C@@H](C/C=C(\C)[C@@H](O[C@H]3C[C@H](OC)[C@@H](O[C@H]4C[C@H](OC)[C@@H](O)[C@H](C)O4)[C@H](C)O3)[C@@H](C)/C=C/C=C3\CO[C@@H]4[C@H](O)C(C)=C[C@@H](C(=O)O1)[C@]34O)O2` (tested in a mixture with another compound), the AC50 was 13.9 µM (active) in test [1]; 16.8 µM (active) in test [2]; 7.94 µM (active) in test [3]; 13.8 µM (active) in test [4]; 13.5 µM (active) in test [5]; 7.42 µM (active) in test [6]. Also, the half-maximal activity concentration (AC50) in test [7] is 11.7 µM (active); in test [8] it was 13.9 µM (active); in test [9] it was 40.2 µM (active); in test [11], 47.7 µM (active); in test [12], 54.5 µM (active); in test [13] it was 9.94 µM (active). Further, the AC50 in test [14] is 49.7 µM (active); in test [15], 14 µM (active); in test [16] it was 59.5 µM (active); in test [17], 46 µM (active). In addition, the call in [10] was inactive.
On to `O=C(O)C(F)(F)C(F)(F)C(F)(F)C(F)(F)C(F)(F)C(F)(F)C(F)(F)F`, for which the molecule was called inactive in [1], in test [2], in [3], in test [4], in test [5] and in test [6]. The call in test [7], in [8], in test [9], in [10], in test [11] and in [12] was inactive. Further, the molecule was classed as inactive in test [13], in test [14], in test [15], in test [16] and in test [17].

The term AC50 denotes the concentration giving half of the maximal activity seen.
